In the library only some 1% were active in any assay of this set; here they are far more common.
FadD28 binding: inhibitors of Mycobacterium tuberculosis FadD28 bisubstrate binding | FadD28 bisubstrate probe binding, fluorescence polarization | inhibition, % at 12.5 µM | 360,000 tested, 0.22% active; in the data active means inhibition above about 8.5%, passing the limit was not always enough
BioA inh: BioA (M. tuberculosis) enzyme inhibition; purified M. tuberculosis BioA enzyme, plate reader; inhibition, % at 9.99 µM; 360,000 tested, 0.096% active; in the data active means inhibition above about 40%
VHR inh abs: inhibitors of human VHR1 phosphatase (DUSP3) | P51452 | recombinant VHR phosphatase, pNPP absorbance | AID 1654 | inhibition, % at 13.3 µM | 290,000 tested, 0.52% active; in the data active means inhibition above about 50%
Target sequence (P51452 whole entry, looked up): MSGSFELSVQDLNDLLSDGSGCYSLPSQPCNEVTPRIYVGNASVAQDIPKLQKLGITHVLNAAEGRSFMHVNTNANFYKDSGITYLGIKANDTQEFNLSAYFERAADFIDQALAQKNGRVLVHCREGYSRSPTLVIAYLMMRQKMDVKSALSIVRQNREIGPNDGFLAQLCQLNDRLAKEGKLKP
TcdB GH inh: inhibitors of Clostridioides difficile toxin B glycohydrolase; 350,000 tested, 0.24% active; inhibition, % at 9.99 µM; P18177; TcdB glycohydrolase enzymatic assay, plate reader; in the data active means inhibition above about 10%
Yp Topo-I inh: inhibitors of Yersinia pestis topoisomerase I; Y. pestis Topo-I cleavage product accumulation, plate reader; activity, % at 10 µM; 360,000 tested, 0.064% active; in the data active means activity above about 50%, passing the limit was not always enough
MazF activator: MazEF (E. coli) toxin RNase activation; FAM/BHQ RNA-DNA oligo cleavage fluorescence, 5 h; activation, % at 20 µM; 350,000 tested, 0.32% active; in the data active means activation above about 50%
Target sequence (P0AE70 whole entry, looked up): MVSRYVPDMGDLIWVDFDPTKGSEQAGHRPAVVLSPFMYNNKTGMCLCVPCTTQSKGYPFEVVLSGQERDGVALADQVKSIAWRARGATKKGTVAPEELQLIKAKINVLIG
A number is an active result; 0 = inactive; - = not tested or not shown.

SMILES | FadD28 binding | BioA inh | VHR inh abs | TcdB GH inh | Yp Topo-I inh | MazF activator
CCCNC(=O)C1(C)CCCN(C(=O)c2ccccc2OC(F)(F)F)C1 (stereo not given) | 0 | 0 | - | 12 | 0 | -
COc1ccc(NC(=O)N(C)C[C@H]2Oc3ccc(NS(=O)(=O)c4ccc(Cl)cc4)cc3CC(=O)N([C@H](C)CO)C[C@@H]2C)cc1 | - | 0 | - | 0 | - | -
CCS(=O)(=O)NCC[C@H]1CC[C@H](NC(=O)Cc2ccccn2)[C@@H](CO)O1 | - | 0 | - | 0 | - | -
CNC(=O)N(O)C1N(/N=C/c2ccc(SC)cc2)C(=S)SC1(C)C (stereo not given) | 0 | 0 | 0 | 10 | 0 | 0
O=C(Cc1ccccc1)Nc1ccc(S(=O)(=O)N2CCCC2)cc1 | 0 | 0 | 0 | 0 | 0 | 0
O=Cc1ccc2ccc3cccnc3c2n1 | 0 | 0 | 57 | 0 | 0 | 0
CN(C)C=Nc1c(Br)cc(Br)c2nonc12 | 0 | 0 | 0 | - | 0 | 228
CN1C(=O)Cc2cc(S(=O)(=O)N3CCN(c4cccc(C(F)(F)F)c4)CC3)ccc21 | 0 | 0 | 52 | 0 | 0 | 0
Nc1ccc2c(c1)-c1ccccc1S(=O)(=O)N2 | 25 | - | 0 | - | 0 | 0
COC(=O)C[C@H]1CC[C@@H]2[C@H](COc3ccc(NC(=O)c4cccc(OC)c4)cc3C(=O)N2C)O1 | - | 0 | - | 0 | - | -
CC1C(c2ccc3c(c2)OCO3)c2cc3c(cc2OC1N1CCOCC1)OCO3 (stereo not given) | 0 | - | - | 10.6 | 0 | 0
CCC(=O)N1CC2(C1)CN(Cc1ccccc1Cl)[C@H](CO)c1c2c2ccc(OC)cc2n1C | - | - | - | 0 | - | -
Clc1cccc(-c2ccc(/C=N/n3cnnc3)o2)c1Cl | 0 | 0 | 0 | 0 | 0 | 0
Nc1cc(N)nc(SCC(=O)Nc2ccc3c(c2)OCO3)n1 | 0 | 0 | 53 | 0 | 0 | 0
O=C(O)c1ccc(NC(=O)C2C3CCC(C3)C2C(=O)O)cc1 (stereo not given) | 0 | 0 | 0 | - | 0 | 0
COc1ccc(Cl)cc1NC(=O)CN(C)CC(=O)Nc1ccc(S(N)(=O)=O)cc1 | - | 0 | 53.3 | 0 | 0 | 0
Cc1cc2ncc(-c3ccccc3)nc2cc1C | 0 | 0 | 0 | 0 | 0 | 0
CC1CCC/C(=N\NS(=O)(=O)c2ccccc2)C1 (stereo not given) | 0 | - | 0 | 0 | 0 | 0
Cc1ccc(C#N)c(SCc2cccc(Br)c2)n1 | 0 | 0 | - | 0 | 0 | 0
COc1cccc(C#Cc2cnc3c(c2)C(=O)N([C@@H](C)CO)C[C@@H](C)[C@H](CN(C)C(=O)C2CC2)O3)c1 | - | 0 | - | 0 | - | -
COc1ccc(N=Nc2[nH]c3ccc(C)cc3c2O)cc1 | 0 | - | 0 | - | 0 | 0
O=C(COc1ccccc1)Nc1ccc(CN2CCCCC2)cc1 | 16 | 0 | 0 | 0 | 0 | 0
CCS(=O)(=O)N[C@H]1CC[C@H](CC(=O)Nc2ccc(-c3ccccc3)cc2)O[C@@H]1CO | - | 0 | - | 0 | - | -
Cc1cc(/C=C(\C#N)C(=O)NCc2cccs2)c(C)[nH]1 | 0 | - | 0 | 0 | 0 | 0
O=C(Nc1ccccc1)c1nn(-c2ccccc2)c(=O)cc1C(F)(F)F | 0 | 0 | 0 | - | 0 | 381
SMILES | FadD28 binding | BioA inh | VHR inh abs | TcdB GH inh | Yp Topo-I inh | MazF activator
CCCC#Cc1ccc2c(c1)O[C@H](CN(C)Cc1ccc3c(c1)OCO3)[C@H](C)CN([C@H](C)CO)S2(=O)=O | - | 0 | - | 0 | - | -
COc1ccc(C2c3c(-c4ccccc4O)n[nH]c3C(=O)N2Cc2ccco2)cc1OC (stereo not given) | 0 | - | 0 | 0 | 0 | 0
CN(C)S(=O)(=O)c1cccc(-c2nn(-c3ccccc3)cc2/C=C(\C#N)c2nc3ccccc3[nH]2)c1 | 0 | 0 | 0 | - | 0 | 0
O=C(NCCc1ccccc1)C1CCCN1C(=O)Nc1ccccc1 (stereo not given) | 0 | 0 | 0 | 0 | 0 | 0
Cc1cccc(C2=NN(c3ccc(Br)cc3)[C@@H](C(=O)N3CCOC3=O)[C@@H]2c2ccc(Cl)cc2)c1 | 0 | 0 | - | - | 0 | 128.9
COCCCNC(=O)c1cc2cc(Br)ccc2oc1=O | 0 | - | 0 | 0 | 0 | 0
COc1ccccc1C(=O)N1C[C@@H]2[C@H](c3ccccc31)[C@@H](CO)N2C(=O)C1CCCC1 | - | 0 | - | 0 | - | -
COc1ccc(S(=O)(=O)Nc2ccc3c(c2)C(=O)N([C@H](C)CO)C[C@H](C)[C@H](CN(C)S(=O)(=O)c2cccs2)O3)cc1 | - | 0 | - | 0 | - | -
CO[C@@H]1CN(C)C(=O)c2ccc(NC(=O)Nc3ccc(Cl)cc3)cc2OC[C@H](C)N(C(=O)Nc2c(C)noc2C)C[C@@H]1C | - | 0 | - | 0 | - | -
O=C(NCc1ccc(F)cc1)C1CCCN1C(=O)Nc1ccc(F)cc1 (stereo not given) | 0 | 0 | 0 | 0 | 0 | 0
N#C/C(=C(/O)c1ccc([N+](=O)[O-])o1)c1nc2ccccc2[nH]1 | 0 | - | 0 | 0 | 0 | 141
CN(C)/C=C(\C#N)C(=O)Nc1ccccc1 | 0 | - | 0 | 0 | 0 | 0
COc1ccc(N2CCN(S(=O)(=O)c3c(C(=O)N4CCOCC4)c(C)n(C)c3C)CC2)cc1 | 0 | 0 | 51 | 0 | 0 | 0
CN1C(=O)c2cc(NC(=O)Nc3ccccc3)ccc2OC[C@@H]2O[C@H](CC(=O)NC3CCC3)CC[C@@H]21 | - | 0 | - | 0 | - | -
O=C(O)C[C@@H]1C(=O)O[C@@H]2C(COC(=O)c3cc(O)c(O)c(O)c3)O[C@@H](OC(=O)c3cc(O)c(O)c(O)c3)[C@@H](OC(=O)c3cc(O)c(O)c4c3[C@H]1[C@H](O)C(=O)O4)[C@H]2OC(=O)c1cc(O)c(O)c(O)c1 (stereo not given in full) | - | - | 114 | - | - | -
CCC(=O)N1CC[C@H]2[C@@H]1c1cc(-c3ccccc3)ccc1N(C)[C@H]2CO | - | 0 | - | 0 | - | -
CCOC(=O)Cn1c(=O)c(-c2ccccc2NCc2ccccc2)nc2ccccc21 | 0 | 0 | - | - | 0 | 61
O=C(Cn1nnc(-c2ccccc2)n1)Nc1ccc2c(c1)OCO2 | 0 | 0 | 0 | - | 0 | 0
O=C(NCc1ccccc1)c1ccc(CS(=O)(=O)Cc2ccc(F)cc2)o1 | 0 | 0 | 59.8 | 0 | 0 | 0
COc1ccc(CSCC(=O)Nc2ccc(S(=O)(=O)N3CCCCCC3)cc2)cc1 | 12 | - | 0 | - | 0 | 0
COC(=O)CSc1nc2cc(OC)ccc2cc1C#N | 0 | 0 | 0 | - | 0 | 202.8
CCS(=O)(=O)N1N=C(c2cccc(NS(C)(=O)=O)c2)CC1c1ccc(C)cc1 (stereo not given) | 0 | - | 0 | 0 | 0 | 67
C/C(CCC(C)C)=N\NS(=O)(=O)c1ccc(C)c([N+](=O)[O-])c1 | 0 | 0 | 0 | 0 | 0 | 82
NS(=O)(=O)c1ccc(CCNC(=O)CSc2ccc(Cl)cc2Cl)cc1 | 0 | - | 0 | 0 | 0 | 63
COC(=O)CSc1nc2cc(C)cc(C)c2cc1C#N | 0 | 0 | 0 | - | 0 | 131.4
COc1cc(NC(=O)COC(=O)CNC(=O)C23CC4CC(CC(C4)C2)C3)cc(OC)c1 | 0 | 0 | - | 0 | 0 | 0
Oc1ccc(Nc2nc(-c3ccc(O)cc3)cs2)cc1 | 0 | - | 0 | - | 0 | 78
O=[N+]([O-])c1cccc(CP(=O)(c2ccccc2)c2ccccc2)c1 | 0 | 0 | - | 0 | 0 | 0
CN(C)/C=C(\C#N)C(=O)Nc1ccc(O)cc1F | 0 | - | 0 | 19 | 0 | 0
O=C(NC(=S)NCc1ccccc1)c1cccnc1 | 0 | 0 | 0 | 16 | 0 | 0

Bioassay records as filed in PubChem BioAssay.
